Measured values as given in PubChem BioAssay.

test: binders of probe aFSTL3 on microarray, primary screen, stem cell growth factor project, biochemical, small-molecule microarray, fluorescence 635/667 (AID 1064); settings: higher = more signal;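 further: measures binding of the biotinylated anti-FSTL3 antibody to printed compounds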

Going from `CC(C)CON=C1[C@H]2CCn3c(=O)n(-c4ccccc4)c(=O)n3[C@H]2[C@H](O)[C@@H]2O[C@H]12` to `CC[C@@H](c1ccccc1)n1c(=O)n2n(c1=O)[C@H]1[C@H](O)[C@@H]3O[C@@H]3C(=NOCC(C)C)[C@H]1CC2`, the composite z-score falls from -0.358 to -0.427.

Going from `O=C1C[C@@H](O)[C@@H](O)[C@@H]2[C@@H]3C(=O)N(c4cccc(Oc5ccccc5)c4)C(=O)[C@@H]3CC[C@@H]12` to `C[C@@H](c1ccccc1)N1C(=O)[C@H]2[C@H]3[C@H](O)C=CC(=O)[C@@H]3CC[C@H]2C1=O`, the composite z-score falls from -0.557 to -0.663.

First: CO[C@H]([C@@H](C)[C@H](OC)c1ccccc1)[C@H](C)[C@@H](OC)[C@H](C)C(C)=O
Second: CC(=O)OC[C@H]1O[C@H](CC=NOC[C@@H](C)[C@H](OCc2ccccc2)C(C)C)C=C[C@@H]1OC(C)=O
The composite z-score of the first is lower: -0.426 for the first, -0.0055 for the second.

First: Cc1ccc(S[C@]2(C(=O)NCC(F)(F)F)CC(=O)N(Cc3ccccc3Cl)[C@@H]2c2ccc(CO)cc2I)cc1
Second: COCCCNC(=O)[C@@]1(Sc2ccc(C)cc2)CC(=O)N(Cc2ccccc2)[C@@H]1c1ccc(CO)cc1I
The composite z-score of the first is higher: 0.647 for the first, 0.438 for the second.

Compared with `O=C1O[C@@H](c2ccccc2)[C@@H](c2ccccc2)N2[C@@H](c3ccc(O)cc3)[C@]3(C(=O)Nc4ccccc43)[C@@H](C(=O)O)[C@H]12`, `COCCOC(=O)N1C(=O)[C@@]2(c3cc(C#CCNC(N)=O)ccc31)[C@H](c1ccc(O)cc1)N1[C@H](c3ccccc3)[C@H](c3ccccc3)OC(=O)[C@H]1[C@@H]2C(=O)N1CCCCCCC1` is higher in composite z-score: -0.149 for the first, 0.282 for the second.

First: COCCNC(=O)OCC1CCCC2(CC(OC(=O)NCCc3ccc(F)cc3)CC(CCC(=O)N[C@@H](C)C(=O)OC)O2)O1 (stereo partly specified)
Second: CCOC(=O)[C@H](CC(C)C)NC(=O)CCC1CC(OC(=O)NCCc2ccc(F)cc2)CC2(CCCC(COC(=O)NCc3ccccc3)O2)O1 (stereo partly specified)
The composite z-score of the first is higher: -0.576 for the first, -0.969 for the second.

Compared with `CCCNC(=O)[C@@H]1c2ccccc2C(=O)N(c2ccc(C)cn2)[C@H]1c1ccc(CO)cc1`, `CC(C)NC(=O)[C@@]1(C)c2ccccc2C(=O)N(Cc2cc(F)cc(C(F)(F)F)c2)[C@H]1c1ccc(CO)cc1` is lower in composite z-score: 0.901 for the first, 0.0059 for the second.

Going from `CCOC(=O)CCN1C(=O)[C@H]2[C@H]3[C@H](O)[C@H](O)CC(=O)[C@H]3CC[C@H]2C1=O` to `CCOC(=O)NN=C1C[C@@H](O)[C@@H](O)[C@@H]2[C@@H]3C(=O)N(C[C@@H]4CCCO4)C(=O)[C@@H]3CC[C@@H]12`, the composite z-score rises from -0.554 to -0.216.

Compared with `C=CCC(OC(C)=O)[C@@H]1[C@@H](N(Cc2cc3ccccc3o2)C(=O)Cc2ccc(F)cc2)c2cc(OCCCO)ccc2N1C(=O)Cc1ccc(OC)cc1` (stereo partly specified), `COC(=O)[C@@]1(Cc2ccc(F)cc2)[C@H]2c3cc(C(=O)N(C)C)n(Cc4ccc(OC)c(OC)c4)c3C[C@H]2CN1C(=O)c1ccccc1` is higher in composite z-score: -0.115 for the first, 0.257 for the second.

Going from `COc1ccc(-c2nc3c(c4c2C[C@H](C)OC4)CN(CCC(C)C)CC3)cc1` to `CCCCc1nc2c(c3c1C[C@H](C)OC3)CN(CCC(C)C)CC2`, the composite z-score falls from -0.256 to -0.578.

Compared with `CO[C@@H]1COC(=O)[C@@H]2CCCN2C(=O)[C@@H](C)COC(=O)[C@H](COCc2ccccc2)NC(=O)CC=C[C@H]1C`, `O=C1NC(=O)C2C1C=CC(C(O)Cc1ccccc1)N2Nc1ccccn1` (stereo unspecified) is higher in composite z-score: -0.451 for the first, -0.368 for the second.

First: CCN1C(=O)[C@H]2[C@H]3[C@H](O)[C@H](O)CC(=NOC(C)CN4CCCCc5nc(C)c(C)cc54)[C@@H]3CC[C@H]2C1=O (stereo partly specified)
Second: CC(C)=CCCC(C)=CCON=C1C[C@@H](O)[C@@H](O)[C@@H]2[C@@H]3C(=O)N(C[C@@H]4CCCO4)C(=O)[C@@H]3CC[C@@H]12
The composite z-score of the first is lower: -0.698 for the first, -0.518 for the second.

Going from `CCc1cc2c(nc1CC)CCN(CCC(C)=NO[C@@H](C)c1cc(-c3c(C)cc(C)cc3C)no1)C2` to `COc1ccc(-c2ccc3c(n2)CCCN3CC(O)CN2CCCc3nc(C)c(C)cc32)cc1` (stereo unspecified), the composite z-score rises from -0.291 to 0.683.

Going from `CO[C@H]1O[C@H](CO)[C@@H](OC(=O)Nc2ccc3c(c2)OCO3)[C@H](OC(=O)Nc2ccccc2-c2ccccc2)[C@@H]1OC(=O)Nc1ccccc1-c1ccccc1` to `COc1ccc([Si](C)(C)[C@H]2[C@H](CCO)O[C@@]3(C(=O)N(Cc4cccc(NC(=O)[C@H](C)O)c4)c4ccccc43)[C@@H]2C)cc1`, the composite z-score falls from 0.0442 to -0.456.

Going from `COc1cccc([C@H]2Oc3ccc(OC)cc3C(=NO[C@H](C)c3cn([C@@H]4COC[C@H]4O)nn3)[C@@H]2O)c1` to `CC(CCC(=O)OC[C@H]1O[C@H](C#Cc2ccccc2)C=C[C@@H]1Oc1ccc(C)cc1)=NO[C@@H](C)c1cn([C@H](CO)Cc2ccccc2)nn1`, the composite z-score falls from -0.183 to -0.583.

Going from `CCCC[C@H]1OB(O)C[C@H]2C1=C(C)C[C@H]1C(=O)N(C)C(=O)[C@H]12` to `CCOC(=O)NN=C1C[C@@H](O)[C@@H](O)[C@@H]2[C@@H]3C(=O)N(C(C)(C)C)C(=O)[C@@H]3CC[C@@H]12`, the composite z-score rises from -0.626 to -0.295.

Going from `C/C=C\[C@@H](NCc1ccccc1Br)[C@@H](O)Cc1ccccc1` to `CC(C)=NOCc1ccc(-c2cc(-c3ccccc3)no2)cc1`, the composite z-score falls from 1.08 to -0.474.

Going from `CC(=O)C[C@H](O)[C@@H](NC(=O)OC(C)(C)C)C(C)C` to `COCCCNC(=O)[C@]1(Cc2ccccc2)N=C(c2ccc(OCCCO)cc2)O[C@@H]1c1ccccc1`, the composite z-score rises from -0.475 to 0.206.
